According to PubChem BioAssay AID1159580 (chemical genetic matrix, 2015):
Values joined by “and” are separate entries in the source; they are usually repeats but may differ in a detail not shown here. Equal entries are not always repeated. The campaign covered roughly 5,500 compounds. About 2,000 (36%) were called active. Roughly 18% stayed inconclusive and do not appear here. No stated cut-off is given here; in the data, active means normalized growth mostly below about 0.91 (no sharp cut-off); inconclusive means no clear call, values can overlap the other calls; inactive means mostly above about 0.92. Some of the results follow.

Experiment: chemical genetic growth profiling, strain panel (AID 1159580);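 further: tested at 20 µM; growth read once vehicle control cultures reached saturation at 30 °C; 1 = growth at the plate median or of vehicle wells; lower values mean less growth of the strain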
Conditions: S. cerevisiae deletion strains, growth OD

Measured: normalized growth

Fc1ccc([C@@H]2CCNC[C@H]2COc2ccc3c(c2)OCO3)cc1
inactive: locus YAL013W, strain DEP1, hits give low values 1.02 | locus YAL021C, strain ccr4, hits give low values 1 | locus YAL026C, strain drs2, hits give low values 0.997 | locus YAL030W, strain snc1, hits give low values 1.01 | locus YBL061C, strain skt5, hits give low values 0.991 | locus YBR009C, strain hhf1, hits give low values 1.01 | locus YBR021W, strain FUR4, hits give low values 1.01 | locus YBR023C, strain chs3, hits give low values 1 | locus YBR171W, strain sec66, hits give low values 0.984 | locus YBR229C, strain ROT2, hits give low values 1.01 | locus YBR231C, strain swc5, hits give low values 0.992 | locus YBR279W, strain paf1, hits give low values 1 | locus YCL011C, strain gbp2, hits give low values 0.999 | locus YCL016C, strain dcc1, hits give low values 0.99 | locus YCL029C, strain bik1, hits give low values 1.02 | locus YCL061C, strain MRC1, hits give low values 0.998 | locus YCL069W, strain vba3, hits give low values 1 | locus YCR088W, strain abp1, hits give low values 1 | locus YDL005C, strain med2, hits give low values 1.01 | locus YDL035C, strain GPR1, hits give low values 1.03 | locus YDL040C, strain nat1, hits give low values 0.992 | locus YDL074C, strain BRE1, hits give low values 1.01 | locus YDL101C, strain DUN1, hits give low values 1.01 | locus YDL134C, strain PPH21, hits give low values 1 | locus YDL185W, strain tfp1, hits give low values 1.01 | locus YDL192W, strain arf1, hits give low values 1.01 | locus YDR001C, strain nth1, hits give low values 0.999 | locus YDR069C, strain doa4, hits give low values 1.01 | locus YDR101C, strain arx1, hits give low values 1 | locus YDR137W, strain rgp1, hits give low values 1.09 | locus YDR150W, strain NUM1, hits give low values 1 | locus YDR159W, strain sac3, hits give low values 1.01 | locus YDR162C, strain NBP2, hits give low values 1 | locus YDR195W, strain ref2 1.02 | locus YDR297W, strain sur2, hits give low values 0.998 | locus YDR318W, strain mcm21, hits give low values 1.02 | locus YDR334W, strain swr1, hits give low values 1.01 | locus YDR335W, strain msn5, hits give low values 1.01 | locus YDR388W, hits give low values 1 | locus YDR392W, strain spt3, hits give low values 1.02 | locus YDR502C, strain sam2, hits give low values 0.998 | locus YEL003W, strain gim4, hits give low values 1.01 | locus YEL037C, strain rad23, hits give low values 1 | locus YEL061C, strain CIN8 (second series), hits give low values 1 | locus YEL061C, strain CIN8, hits give low values 1.01 | locus YER015W, strain faa2, hits give low values 1.01 | locus YER016W, strain bim1, hits give low values 0.99 | locus YER110C, hits give low values 1.02 | locus YER111C, strain swi4, hits give low values 0.984 | locus YER155C, strain BEM2 (second series), hits give low values 1.01 | locus YER155C, strain BEM2, hits give low values 1 | locus YER167W, strain BCK2, hits give low values 1.02 | locus YFR010W, strain ubp6, hits give low values 1.03 | locus YGL078C, strain dbp3, hits give low values 0.989 | locus YGL086W, strain mad1, hits give low values 1.02 | locus YGL167C, strain pmr1, hits give low values 1 | locus YGL173C, strain kem1, hits give low values 0.986 | locus YGL227W, strain vid30, hits give low values 0.987 | locus YGL240W, strain doc1, hits give low values 0.99 | locus YGL248W, strain PDE1, hits give low values 1.01 | locus YGL253W, strain hxk2, hits give low values 0.993 | locus YGR078C, strain PAC10, hits give low values 1 | locus YGR135W, strain pre9, hits give low values 0.987 | locus YGR229C, strain SMI1, hits give low values 1 | locus YGR252W, strain gcn5, hits give low values 1.05 | locus YHR013C, strain ard1, hits give low values 0.998 | locus YHR027C, strain rpn1, hits give low values 1 | locus YHR030C, strain SLT2, hits give low values 1.01 | locus YHR079C, strain IRE1 (second series), hits give low values 1 | locus YHR079C, strain IRE1, hits give low values 1.02 | locus YHR094C, strain hxt1, hits give low values 0.999 | locus YHR129C, strain ARP1, hits give low values 1.01 | locus YHR142W, strain chs7, hits give low values 0.969 | locus YHR200W, strain rpn10, hits give low values 1.01 | locus YIL066C, strain RNR3, hits give low values 1.01 | locus YIL073C, strain SPO22, hits give low values 1.09 | locus YIL125W, strain kgd1, hits give low values 0.997 | locus YIR030C, strain dcg1, hits give low values 1 | locus YJL092W, strain hpr5, hits give low values 0.998 | locus YJL095W, strain BCK1 (second series), hits give low values 0.995 | locus YJL095W, strain BCK1, hits give low values 1.02 and 1.01 | locus YJL115W, strain asf1, hits give low values 1 | locus YJL129C, strain trk1, hits give low values 0.987 | locus YJL134W, strain LCB3, hits give low values 1.01 | locus YJL154C, strain vps35, hits give low values 1.02 | locus YJL164C, strain tpk1, hits give low values 1.01 | locus YJL166W, strain qcr8, hits give low values 1.03 | locus YJL168C, strain set2, hits give low values 1.01 | locus YJL187C, strain SWE1 (second series), hits give low values 1 | locus YJL187C, strain SWE1, hits give low values 1.01 | locus YJR043C, strain POL32, hits give low values 1.04 | locus YJR066W, strain TOR1, hits give low values 1.02
